Screens (PubChem BioAssay)
USP30 inh = inhibitors of human USP30 deubiquitinase | purified USP30, Ub-rhodamine cleavage fluorescence | inhibition, % at 25 µM | actives 5.3% (n = 47,000) | AID 1645860, 2021
USP17 inh = inhibitors of human USP17 deubiquitinase. Ubiquitin carboxyl-terminal hydrolase 17-like protein 5 (Homo sapiens), A8MUK1. inhibition, % at 50 µM. purified USP17, Ub-rhodamine cleavage fluorescence, 3 h. AID 1645855, 2021. actives 6.5% (n = 47,000)
Target sequence (A8MUK1 whole entry, looked up): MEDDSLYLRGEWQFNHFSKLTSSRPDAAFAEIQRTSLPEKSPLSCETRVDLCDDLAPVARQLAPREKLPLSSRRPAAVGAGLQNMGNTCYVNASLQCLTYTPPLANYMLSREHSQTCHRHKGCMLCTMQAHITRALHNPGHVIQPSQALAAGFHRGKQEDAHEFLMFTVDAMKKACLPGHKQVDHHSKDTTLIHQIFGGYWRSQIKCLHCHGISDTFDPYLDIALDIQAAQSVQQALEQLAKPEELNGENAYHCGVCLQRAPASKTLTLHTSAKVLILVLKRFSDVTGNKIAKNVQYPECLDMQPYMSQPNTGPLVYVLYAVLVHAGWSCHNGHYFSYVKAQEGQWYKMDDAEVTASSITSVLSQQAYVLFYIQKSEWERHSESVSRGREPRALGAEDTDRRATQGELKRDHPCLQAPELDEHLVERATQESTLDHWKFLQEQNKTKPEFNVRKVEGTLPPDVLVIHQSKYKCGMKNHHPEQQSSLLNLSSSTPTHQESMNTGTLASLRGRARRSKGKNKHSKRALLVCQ
USP10 inh = inhibitors of human USP10 deubiquitinase; Ubiquitin carboxyl-terminal hydrolase 10 (Homo sapiens), Q14694; purified USP10, Ub-rhodamine fluorescence, 60 min; inhibition, % at 20 µM; actives 1.1% (n = 47,000)
USP28 inh = inhibitors of human USP28 deubiquitinase; Ubiquitin carboxyl-terminal hydrolase 28 (Homo sapiens), Q96RU2; purified USP28, Ub-rhodamine cleavage fluorescence, 30 min; inhibition, % at 25 µM; actives 3% (n = 47,000); AID 1645857, 2021
USP8 block = inhibitors of human USP8 deubiquitinase; Ubiquitin carboxyl-terminal hydrolase 8 (Homo sapiens), P40818; purified USP8, Ub-rhodamine cleavage fluorescence, 30 min; inhibition, % at 20 µM; actives 4.2% (n = 47,000); AID 1645853, 2021
* hit, by the source's call; i = inactive; / = no result shown. Hits are enriched below; roughly 13% of the tested compounds scored in any of these assays. Rule as the data show it: active = inhibition above about 30%; inactive = the rest.

SMILES	USP30 inh	USP17 inh	USP10 inh	USP28 inh	USP8 block
CC(C)NC(=O)c1[nH]nc2c1COc1ccccc1-2	2.4	-7.4	0.2	16.5	-13.7
O=S(=O)(c1ccc(Cl)cc1)N(Cc1ccccc1)Cc1nnnn1-c1ccccc1	30.1*	12.2	5.6	20.2	21.4
CC(C)c1ccc(NC(=O)Cn2c(=O)n(Cc3ccncc3)c(=O)c3ncccc32)cc1	-48.2	-17.3	-2.8	-11.3	1.0
COc1ccc(C(=O)c2c[nH]c(C(N)=O)c2)cc1	19.7	3.2	1.3	3.4	-1.0
O=C(Nc1ccc(F)cc1F)N1CCN(c2cc(-c3ccncc3)[nH]n2)CC1	41.0*	/	5.0	12.7	2.7
Cc1ccccc1NC(=O)Cn1cc(-c2nc(C3CC3)no2)ccc1=O	70.5*	13.2	-1.0	-3.3	-1.8
CCOc1ccc(C(CC(=O)Nc2cc(C)ccn2)N2Cc3ccccc3C2=O)cc1OC (stereo not drawn)	34.0*	44.1*	-2.8	4.8	13.2
O=C(NCc1ccco1)c1ccc2c(c1)N(Cc1cccc(F)c1)C(=O)c1ccccc1S2	-39.7	58.3*	-4.8	6.0	26.4
CCCCOc1ccc(C(=O)Oc2ccc(-n3cnnn3)cc2)cc1	22.1	6.9	14.5	25.4	32.8*
COc1ccc(C(=O)N2CCN(c3oc(/C=C/c4cccc(OC)c4)nc3C#N)CC2)cc1	6.7	25.2	4.2	6.0	-14.5
CC(=O)Nc1ccc(SCc2nc3ccccc3nc2C)cc1	-26.8	4.6	-1.0	5.4	38.6*
NS(=O)(=O)c1ccc(NC(=O)c2ccc3ncsc3c2)cc1	2.7	17.1	-0.4	15.4	-2.3
CCOC(=O)c1c(C)oc2ncnc(Nc3cccc(OC)c3)c12	10.6	10.8	0.5	0.8	-7.4
COc1ccc(CN(CC(=O)NC2CCCCC2)C(=O)CCC(=O)Nc2ccccn2)cc1	48.0*	3.9	2.3	0.5	0.2
FC(F)(F)Oc1ccc(-c2cnc(NCc3ccc(Cl)cc3)nc2)cc1	34.2*	24.6	7.1	19.6	28.3
CCc1ccc(NC(=O)Cn2c(=O)n(Cc3ccccc3)c(=O)c3nn(CC)cc32)cc1	77.7*	73.4*	56.2*	27.7	98.2*
O=C(CCc1nnc2c(=O)n(-c3cccc(F)c3)ccn12)NCc1ccc2c(c1)OCO2	5.0	4.6	0.9	2.6	18.8
Cc1cc(C2CC(=O)Nc3c2c(C)nn3-c2nc3ccccc3[nH]2)c(C)s1 (stereo not drawn)	-10.4	50.6*	3.1	-8.8	30.4*
O=C(Nc1ccc(F)cc1)c1ccc(N2CCCCS2(=O)=O)cc1Cl	-1.2	18.0	1.3	19.1	-0.1
Cc1ccc(-c2cc(CC3(C(=O)O)CCCN(C(=O)C4CC4)C3)on2)cc1 (stereo not drawn)	-0.2	7.9	0.1	4.7	6.1
C[C@]12C[C@H](C[C@H]3C(=O)O[C@H](c4ccoc4)[C@@H](OC(=O)c4ccccc4)[C@H]31)OC2=O	22.5	6.6	3.9	0.4	6.3
O=C(NC1CC1)c1c(NC(=O)C23CC4CC(CC(C4)C2)C3)sc2c1CCCC2	-88.4	-27.3	-4.6	-18.9	-99.6
Cc1ccc(Sc2ccc(C#N)cc2NC(=O)c2ccccc2C)cc1	40.9*	-4.3	-2.2	1.6	5.7
O=C(c1nc(Cn2cnc3ccccc3c2=O)no1)N1CCCCCC1	-0.2	-1.8	-1.2	-8.3	-24.3
CCc1cc2c(=O)[nH]c(Cc3ccc(OC)cc3)nc2s1	39.6*	58.0*	9.1	11.2	34.8*
SMILES	USP30 inh	USP17 inh	USP10 inh	USP28 inh	USP8 block
O=C(c1nnn(Cc2ccc(Cl)cc2)c1-n1cccc1)N1CCSCC1	6.5	6.7	1.2	36.1*	9.8
COc1cccc(CNCC(O)(c2ccccc2)c2ccc(Cl)cc2)c1 (stereo not drawn)	24.0	7.6	6.0	14.6	12.8
O=C(C1CCCCC1)N1CCCC(c2nn(CCOc3ccccc3)c3nccnc23)C1 (stereo not drawn)	33.4*	30.6*	0.8	20.2	23.3
COc1ccc(CNC(=O)Cc2cccc3ccccc23)cc1OC	30.0*	23.7	-0.8	8.3	0.0
Cc1cc(C)cc(NC(=O)c2cccc(-c3noc(C)n3)c2)c1	-2.4	-7.4	0.0	-0.5	-5.7
COCCN(C(=O)C1CC1)c1nc(-c2ccccc2)cs1	19.6	11.1	3.6	17.7	31.3*
CCOc1ccc2c(c1)sc1nc(-c3cccc([N+](=O)[O-])c3)cn12	0.3	3.5	3.7	-2.0	9.2
O=C(Cn1c(=O)n(CCCC(=O)NC2CCN(Cc3ccccc3)CC2)c(=O)c2ccccc21)Nc1cccc(Cl)c1	-36.0	26.9	-9.0	-11.3	-6.1
Cc1ccc(-c2nn(C(C)(C)C)c3ncnc(NS(=O)(=O)c4ccc(Cl)cc4)c23)cc1	20.8	7.2	41.7*	3.8	18.5
COc1ccc(/C=C/C(=O)Nc2ccc3nc(N4CCN(c5ncccn5)CC4)cc(C)c3c2)cc1	-10.5	43.3*	15.8	-0.1	88.3*
COCc1nn(C)c2c1CN(S(=O)(=O)Cc1cccc(F)c1)CC2	-2.3	2.6	2.2	5.9	2.4
COc1ccc(CSc2nc3ccncc3n2CC(=O)Nc2ccc(C)cc2C)cc1	84.2*	72.1*	26.5	70.2*	28.2
C[C@H]1OC(=O)c2c(O)cc3c(c2[C@H]1O)C[C@H]1[C@@]2(C)C=CC(=O)C(C)(C)[C@@H]2C[C@H](O)[C@]1(C)O3	-7.6	-7.6	-2.0	-4.5	-4.4
Cc1ccccc1-c1nnc(CN2CCN(Cc3ccccc3)CC2)o1	-14.5	-6.6	-0.7	-9.6	2.0
C[C@@H](C(=O)NCCCc1ccccc1)N1C(=O)N2CCc3c([nH]c4ccccc34)[C@@]2(C)C1=O	20.4	8.6	3.2	18.5	-3.1
Cn1c(=O)n(C2CCN(Cc3cccc(C#N)c3)CC2)c2ncncc21	5.8	1.5	-5.7	5.2	6.0
CC(=O)c1ccc(N2C(=O)[C@H]3Cc4c([nH]c5ccccc45)CN3C2=O)cc1	10.2	44.4*	19.3	6.9	28.0
O=C(NCc1ccccn1)c1ccc(-c2ccc(N3CCSCC3)nc2)cc1	82.3*	59.6*	0.0	32.7*	2.5
O=C(CSc1nnc2n(-c3ccccc3)c(=O)c3ccccc3n12)c1ccc(F)cc1	2.9	3.4	26.3	-4.0	36.4*
Cc1cc(NC(=O)CSc2nnc(-c3cccc(Cl)c3)o2)no1	13.2	49.2*	-0.9	2.8	2.0
COc1ccc(OC)c(N(C(=O)CCCC(=O)Nc2ccccn2)C(C(=O)NC2CCCCC2)c2ccc(F)cc2)c1 (stereo not drawn)	9.0	35.3*	10.9	-3.9	6.0
Cc1cccc(CN2C(=O)c3ccccc3Sc3ccc(C(=O)NC4CCCC4)cc32)c1	0.4	-5.9	3.7	1.6	-0.3
COc1cccc2sc(N3CCN(C(=O)CCc4ccccc4)CC3)nc12	16.8	6.4	0.5	13.8	12.9
CCN(CC)c1ccc2ccc(C(=O)N3CCCC3)cn12	-105.3	-52.1	-8.0	-33.8	-203.5
COc1cc2[nH]c(=O)n(CCCCCC(=O)N3CCN(c4ccccc4OC)CC3)c(=O)c2cc1OC	-12.7	-5.6	-0.6	-8.8	-6.4
O=c1[nH]c(SCc2nc3ccccc3c(=O)n2-c2ccc(Cl)c(Cl)c2)nc2ccccc12	-110.1	-7.5	-2.2	-91.9	-16.1
